Source: the supplement of paper PMC3545927
The list shows a part of the results. The true hit rate is not given.

Target: furin, P09958
Test: furin cleavage Z-score vs untreated control; higher = more cleavage, active = 3.5 or more, inactive = 1 or less, 8 variable residues between constant flanks
Method in brief: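 In 50 mM HEPES pH 7.5 with CaCl2 and NaCl, purified furin was incubated with bead-anchored 8-mer peptide–cDNA fusions at 1:10 enzyme:substrate in 0.01 ml. Incubation times were 7.5, 15 and 30 min. DNA set free by cleavage was adapter-tagged by PCR and sequenced, with read counts taken as abundance. Log counts relative to furin-free reactions, after lowess adjustment and median absolute deviation scaling, form the cleavage Z-score.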

Sequence of furin, P09958 (P09958 whole entry): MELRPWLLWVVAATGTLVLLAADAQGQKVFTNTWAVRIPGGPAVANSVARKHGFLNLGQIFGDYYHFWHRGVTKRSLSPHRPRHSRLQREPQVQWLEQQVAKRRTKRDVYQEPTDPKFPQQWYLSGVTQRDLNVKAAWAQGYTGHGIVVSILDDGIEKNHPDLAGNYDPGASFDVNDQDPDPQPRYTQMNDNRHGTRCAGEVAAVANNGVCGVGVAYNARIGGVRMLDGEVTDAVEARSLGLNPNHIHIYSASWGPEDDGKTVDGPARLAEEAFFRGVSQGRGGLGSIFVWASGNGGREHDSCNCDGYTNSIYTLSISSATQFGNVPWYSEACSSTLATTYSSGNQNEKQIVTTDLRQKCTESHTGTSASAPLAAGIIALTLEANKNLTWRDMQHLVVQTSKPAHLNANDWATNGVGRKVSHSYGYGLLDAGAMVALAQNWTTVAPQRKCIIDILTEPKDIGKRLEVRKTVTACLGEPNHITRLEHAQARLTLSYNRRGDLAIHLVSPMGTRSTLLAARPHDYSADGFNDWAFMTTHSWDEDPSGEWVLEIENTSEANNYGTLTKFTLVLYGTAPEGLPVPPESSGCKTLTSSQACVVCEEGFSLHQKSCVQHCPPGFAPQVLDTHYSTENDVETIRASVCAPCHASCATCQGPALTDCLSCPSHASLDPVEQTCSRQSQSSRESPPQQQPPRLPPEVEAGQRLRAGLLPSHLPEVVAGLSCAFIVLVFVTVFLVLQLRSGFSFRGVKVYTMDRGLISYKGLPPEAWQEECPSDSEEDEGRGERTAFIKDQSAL

Sequence	furin cleavage Z-score (7.5 min)	furin cleavage Z-score (15 min)	furin cleavage Z-score (30 min)
CAMEYCSQHLAGNASASA [HC1709]	1.22	0.203 (inactive)	0.301 (inactive)
CAVVGTTDRSAGNASASA [HC418]	0.937 (inactive)	1.04	0.404 (inactive)
CASEARMVRSAGNASASA [FS-1079]	1.59	3.05	3.76 (active)
CAAVGRRVRSAGNASASA [FS-12]	9.92 (active)	9.75 (active)	7.92 (active)
CANIVDVQYLAGNASASA [HC508]	-0.996 (inactive)	-0.739 (inactive)	-1.04 (inactive)
CAVWARPDYNAGNASASA [HC1304]	0.568 (inactive)	-0.706 (inactive)	-1.06 (inactive)
CASTAAQTFLAGNASASA [HC692]	-0.854 (inactive)	-1.17 (inactive)	0.0229 (inactive)
CAREKKDVLAAGNASASA [FS-2484]	0.263 (inactive)	0.353 (inactive)	1.5
CAREKRDVQPAGNASASA [FS-1693]	10.8 (active)	12.3 (active)	8.99 (active)
CAREKRQAKHAGNASASA [FS-2255]	8.15 (active)	10.9 (active)	9.4 (active)
CAREKRDSVCAGNASASA [FS-1851]	1.11	-0.614 (inactive)	2.31
CAREKRHRKKAGNASASA [FS-2007]	-1.19 (inactive)	-0.208 (inactive)	-0.665 (inactive)
CAPTYSWGENAGNASASA [HC423]	0.499 (inactive)	-1.13 (inactive)	0.237 (inactive)
CALQGREQLTAGNASASA [FS-1882]	0.515 (inactive)	-3.14 (inactive)	-0.352 (inactive)
CALQRRWKRTAGNASASA [FS-685]	12.5 (active)	11.8 (active)	10 (active)
CAYSQRWKRTAGNASASA [FS-904]	8.92 (active)	9.32 (active)	7.56 (active)
CAGQARWKRPAGNASASA [FS-656]	0.0361 (inactive)	0.0218 (inactive)	-0.505 (inactive)
CALTTSCGNTAGNASASA [HC1513]	0.0451 (inactive)	-1.21 (inactive)	-0.123 (inactive)
CAYSWGENDTAGNASASA [HC424]	-0.162 (inactive)	-1.61 (inactive)	0.0496 (inactive)
CALTYRAKRTAGNASASA [FS-1033]	10.2 (active)	12 (active)	9.3 (active)
CALTDPSHITAGNASASA [HC1248]	-1.48 (inactive)	0.964 (inactive)	-1.35 (inactive)
CAGIVPAKSVAGNASASA [HC408]	-0.985 (inactive)	0.152 (inactive)	0.898 (inactive)
CARWRRHQEGAGNASASA [FS-3132]	0.592 (inactive)	1.08	1.98
CARWRRSDILAGNASASA [FS-3133]	1.69	5.44 (active)	6.95 (active)
CARWRRSAPGAGNASASA [FS-2111]	8.14 (active)	8.62 (active)	5.76 (active)
CASTPCSAILAGNASASA [HC2544]	1.05	1.22	0.242 (inactive)
CASTPCSATLAGNASASA [HC2558]	0.0385 (inactive)	-0.233 (inactive)	-0.615 (inactive)
CARWRRVAVGAGNASASA [FS-2846]	0.992 (inactive)	1.04	3.3
